Our source for the binding signal values is PMC10726135, “HNF4α isoforms regulate the circadian balance between carbohydrate and lipid metabolism in the liver”.

Whole data set: some 18,000 sequences, median “log2 normalized intensity” near 0.39, cut for the highest 2% near 6.6. For the sample, the highest values were picked, then their nearest neighbours and some sequences at random.

In this experiment the target is T1, HNF4alpha2 (COS-7 nuclear extract) (Homo sapiens, UniProt P41235 1-474).
T1 sequence: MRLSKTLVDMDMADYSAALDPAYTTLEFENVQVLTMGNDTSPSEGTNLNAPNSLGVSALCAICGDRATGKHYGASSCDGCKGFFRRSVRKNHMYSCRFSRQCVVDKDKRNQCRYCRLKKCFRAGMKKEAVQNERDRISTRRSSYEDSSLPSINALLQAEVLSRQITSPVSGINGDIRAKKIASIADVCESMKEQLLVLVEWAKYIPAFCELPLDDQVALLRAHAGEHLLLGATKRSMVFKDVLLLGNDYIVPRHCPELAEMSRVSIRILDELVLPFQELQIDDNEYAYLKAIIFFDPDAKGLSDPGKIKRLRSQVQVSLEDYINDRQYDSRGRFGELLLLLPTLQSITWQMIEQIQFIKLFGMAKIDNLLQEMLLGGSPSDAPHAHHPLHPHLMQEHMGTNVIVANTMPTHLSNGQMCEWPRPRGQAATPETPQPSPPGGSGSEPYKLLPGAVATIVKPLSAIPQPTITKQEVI
In words: protein-binding microarray; COS-7 nuclear extract on double-stranded Agilent 4x180k PBM; binding buffer, salt, pH and temperature not given in the material; high values mean tight binding. Particulars: chain copies: 2; label: 3' end of strand 1 on the slide; dsDNA, one strand shown. The method in brief:
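Binding signal is the background-corrected, normalized gProcessedSignal calculated by Agilent software. It was measured by applying nuclear extracts of COS-7 cells transiently transfected with a human HNF4α isoform expression vector to a custom Agilent SurePrint G3 4x180k array of ~44,000 double-stranded ~60-nt test sequences in quadruplicate, then imaging bound HNF4α on an Agilent G2565CA scanner at 2-µm resolution.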
As for “ATTAACTAACCTTTGAACCAGATGGCCCTCGCCTAGGGAGATTAGAGTATCGGTCGA”, the binding signal turned out to be 3.62 log2 normalized intensity. As to “GCTTTTGGAAGGACTTCGAATGGTATGCTAGCCTAGGGAGATTAGAGTATCGGTCGA”, the binding signal stood at 0.461 log2 normalized intensity. Consider “GCAGGGGATGCCCTTTGACCTCTGCTTCCTGCCTAGGGAGATTAGAGTATCGGTCGA”, for which the binding signal stood at 8.18 log2 normalized intensity.

As for “GTCAGTTGATAAACAGATAACTGGGGGCAAGCCTAGGGAGATTAGAGTATCGGTCGA”, the binding signal came to 0.764 log2 normalized intensity. Consider “TGAGTAGTGTACGTTGTACCCCACAGGTATGCCTAGGGAGATTAGAGTATCGGTCGA”, for which the binding signal was 2.94 log2 normalized intensity.

Consider “TCAGTTTCATTGCACTTTGCCCTCTCTTCAGCCTAGGGAGATTAGAGTATCGGTCGA”, for which the binding signal came to 6.57 log2 normalized intensity. In the case of “GCTTCTCTTGGACCTCAATGTGCTCATCCAGCCTAGGGAGATTAGAGTATCGGTCGA”, the binding signal turned out to be 0.722 log2 normalized intensity. With “TGCCATTCTTCCAGTTGTGTGCACAAGAGGGCCTAGGGAGATTAGAGTATCGGTCGA” the figure was 1.7 log2 normalized intensity; with “CTTTGGACTTGAATTATCCTTATGGTCTCTGCCTAGGGAGATTAGAGTATCGGTCGA”, 0.855 log2 normalized intensity. “TGGGTTCAAAGGTCAGAAAAAGCTGACGCCGCCTAGGGAGATTAGAGTATCGGTCGA”: the binding signal came to 6.84 log2 normalized intensity. Turning to “GTTCCGCGGTCCGCAGCGCTGGTGGCTGCAGCCTAGGGAGATTAGAGTATCGGTCGA”, the binding signal was determined as -0.919 log2 normalized intensity. On to “GTAGAGACCTGTCTTCCTGGTGACCTTTGTGCCTAGGGAGATTAGAGTATCGGTCGA”, for which the binding signal was found to be 7.11 log2 normalized intensity.

Take “GACATGCAGTATGGGGACTTTGGACTCCTGGCCTAGGGAGATTAGAGTATCGGTCGA”: the binding signal was 7.53 log2 normalized intensity. On to “CATCTGAACTCTTCATGGACTCCTCTTATCGCCTAGGGAGATTAGAGTATCGGTCGA”, for which the binding signal amounted to 1.6 log2 normalized intensity.

For “ACTTTGGACCTTTGTGTGTGTGTGTGTGTGGCCTAGGGAGATTAGAGTATCGGTCGA”, the binding signal came to 3.6 log2 normalized intensity. Take “AAAGGGGAAAAGGTCAAATACCAAAATGTGGCCTAGGGAGATTAGAGTATCGGTCGA”: the binding signal was 1.8 log2 normalized intensity. On to “AGACTTTTTTTTTCTTAATTGCCCTTTGCCGCCTAGGGAGATTAGAGTATCGGTCGA”, for which the binding signal was 4.26 log2 normalized intensity. Consider “GGACTTCGCTCCGCCGCTAGGTGGCGGGCTGCCTAGGGAGATTAGAGTATCGGTCGA”, for which the binding signal was found to be 1.42 log2 normalized intensity. As for “TTTTAAGGTCTGGCATTCTTTTTGACCTTTGCCTAGGGAGATTAGAGTATCGGTCGA”, the binding signal was found to be 7.55 log2 normalized intensity. “GCCACGGTCAGCAATGTGGACTTTGTCCTGGCCTAGGGAGATTAGAGTATCGGTCGA”: the binding signal turned out to be 9.67 log2 normalized intensity. For “TTTCTGTAAAGCTTTATTTTGGGGCTGTATGCCTAGGGAGATTAGAGTATCGGTCGA”, the binding signal came out at 0.324 log2 normalized intensity. With “AGATACAGGTCAGACCCTGGAATTCCAGAAGCCTAGGGAGATTAGAGTATCGGTCGA” the figure was -0.969 log2 normalized intensity. Consider “CATGCTCCCCACCCCCAACTTCCCCAACCCGCCTAGGGAGATTAGAGTATCGGTCGA”, for which the binding signal amounted to 6.67 log2 normalized intensity.

In the case of “AAATCTGCCCAACCTTTGCCCCTGGAGGGAGCCTAGGGAGATTAGAGTATCGGTCGA”, the binding signal was 3.74 log2 normalized intensity. For “CTTTGGAACCTGCCCTCTGTCCCATGGTGTGCCTAGGGAGATTAGAGTATCGGTCGA”, the binding signal was 2.48 log2 normalized intensity.

On to “GGACTTTGAACCTTGGGTCTGTAATCTCACGCCTAGGGAGATTAGAGTATCGGTCGA”, for which the binding signal was 7.11 log2 normalized intensity.

Turning to “GGTGAGTCTTTGCCCCTGGACTTTGAATTTGCCTAGGGAGATTAGAGTATCGGTCGA”, the binding signal was 4.94 log2 normalized intensity. “CCCGGCAGCCCTGCTCCCCGCCTTGGCCTCGCCTAGGGAGATTAGAGTATCGGTCGA”: the binding signal came out at 1.56 log2 normalized intensity.

“AAAAAAAAAAATTACTGACCCTTGCACTGTGCCTAGGGAGATTAGAGTATCGGTCGA”: the binding signal is 4.58 log2 normalized intensity. Turning to “TGGACTTTGCACTAAAAGCCATGAGAAGGTGCCTAGGGAGATTAGAGTATCGGTCGA”, the binding signal worked out at 4.84 log2 normalized intensity. Then “CTCCTCCCTCAGGGATCTTTGCACTTGATGGCCTAGGGAGATTAGAGTATCGGTCGA”, with 1.32 log2 normalized intensity; and “TAAGGAGCTGAGTCATAGTGGACTTTGCCTGCCTAGGGAGATTAGAGTATCGGTCGA”, with 6.9 log2 normalized intensity; and “TTATCTTACATGCCTTATCTGGTTCAAAGGGCCTAGGGAGATTAGAGTATCGGTCGA”, with 2.9 log2 normalized intensity.

In the case of “TGCTTATCAGTGTACCTGTCCCTACTCAATGCCTAGGGAGATTAGAGTATCGGTCGA”, the binding signal turned out to be 0.371 log2 normalized intensity. For the sequence “GTGGTCCTAAGACTGACCTTTGATCATTTGGCCTAGGGAGATTAGAGTATCGGTCGA”, the binding signal came to 8.56 log2 normalized intensity. On to “TGCCCAGCTTGAATCACTCACTGACCTCTTGCCTAGGGAGATTAGAGTATCGGTCGA”, for which the binding signal was 3.98 log2 normalized intensity. For “GTTATCTAATGGAGAGGATGGGGACAAAGGGCCTAGGGAGATTAGAGTATCGGTCGA”, the binding signal came out at 1.47 log2 normalized intensity. Consider “GGACAATCATTGTGCAACCTGGACATTGGCGCCTAGGGAGATTAGAGTATCGGTCGA”, for which the binding signal is 2.08 log2 normalized intensity. In the case of “GCAGATGGGCAGCACTGTGATTTGTTCAGGGCCTAGGGAGATTAGAGTATCGGTCGA”, the binding signal amounted to 0.439 log2 normalized intensity. For “AGTTGGAAAATATTTCTCTGAACTTTGACCGCCTAGGGAGATTAGAGTATCGGTCGA”, the binding signal came out at 8.41 log2 normalized intensity. Consider “TACCCCTGTGGTTGACCTTTAGTCTCTAGCGCCTAGGGAGATTAGAGTATCGGTCGA”, for which the binding signal was determined as 6.48 log2 normalized intensity.

“AATGTGCCCTTTGACCTCTCTCTCCTAACTGCCTAGGGAGATTAGAGTATCGGTCGA”: the binding signal worked out at 6.48 log2 normalized intensity. In the case of “CTGAGGAAGTGCTGACCTTTGGTCTAAACCGCCTAGGGAGATTAGAGTATCGGTCGA”, the binding signal was found to be 6.27 log2 normalized intensity.

As to “GGAAGTCCAGCATTCTTTTCCCCATACCAGGCCTAGGGAGATTAGAGTATCGGTCGA”, the binding signal came to 1.33 log2 normalized intensity.
